# Assay results: ChEMBL document CHEMBL3988442, “University of Dundee, Small-Polar-MMV Screening Library” (2021)
# Target: T1, Methionyl-tRNA synthetase, putative (Leishmania donovani (strain BPK282A1)) (UniProt E9BF75)
# T1 sequence (whole entry): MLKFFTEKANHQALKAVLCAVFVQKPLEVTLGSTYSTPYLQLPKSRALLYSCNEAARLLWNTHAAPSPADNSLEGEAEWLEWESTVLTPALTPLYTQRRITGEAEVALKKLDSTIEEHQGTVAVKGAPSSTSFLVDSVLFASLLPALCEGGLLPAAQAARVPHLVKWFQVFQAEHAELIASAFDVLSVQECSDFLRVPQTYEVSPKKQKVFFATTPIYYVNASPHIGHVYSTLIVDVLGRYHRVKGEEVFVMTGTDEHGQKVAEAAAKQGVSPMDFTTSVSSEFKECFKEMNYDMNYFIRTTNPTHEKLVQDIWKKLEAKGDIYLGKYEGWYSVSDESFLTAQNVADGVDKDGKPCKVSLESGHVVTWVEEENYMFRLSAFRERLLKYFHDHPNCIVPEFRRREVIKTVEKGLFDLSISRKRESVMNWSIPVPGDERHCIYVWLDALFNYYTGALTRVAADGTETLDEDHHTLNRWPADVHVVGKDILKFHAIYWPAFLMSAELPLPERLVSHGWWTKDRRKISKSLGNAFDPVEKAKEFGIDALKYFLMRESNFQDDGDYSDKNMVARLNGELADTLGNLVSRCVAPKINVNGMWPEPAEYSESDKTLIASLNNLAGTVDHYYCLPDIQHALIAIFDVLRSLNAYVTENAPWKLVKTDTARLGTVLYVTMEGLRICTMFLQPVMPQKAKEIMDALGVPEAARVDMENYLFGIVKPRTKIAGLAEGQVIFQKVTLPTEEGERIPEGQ
# Experiment: Leishmania donovani Methionine tRNA synthetase (LdMetRS):v7. Dose response assay
# Assay type: functional
# Parameters: conc 80 nM, time 150 minutes
smiles,measurement,setting,value
CN(C)c1nc2c(c(N3CCc4ccccc4C3)n1)CCNC2,PXC50,"BOTTOM 4.386431105, HILLSLOPE 1.427859325, MAX_EFFECT 80.85808581, TOP 100.0",4.37
same,PXC50,"BOTTOM 4.719660638, HILLSLOPE 1.487233723, MAX_EFFECT 73.91304348, TOP 100.0",4.28
same,PXC50,"BOTTOM 4.739489756, HILLSLOPE 1.201717489, MAX_EFFECT 56.63082437, TOP 100.0",4.07
Nc1cc2c(nn1)CCN(C(=O)c1csc(-c3cccs3)n1)C2,PXC50,MAX_EFFECT 19.04761905,< 4
same,PXC50,MAX_EFFECT 19.56521739,< 4
same,PXC50,MAX_EFFECT 20.14010508,< 4
CC(C)Nc1nc(Nc2ccc(F)c(F)c2)nc2c1cnn2C,PXC50,"BOTTOM 6.912856457, HILLSLOPE 1.265127605, MAX_EFFECT 60.96491228, TOP 58.85327881",5.32
same,PXC50,"BOTTOM 8.026516696, HILLSLOPE 1.466204418, MAX_EFFECT 55.47073791, TOP 58.34935066",5.27
same,PXC50,"BOTTOM 8.495247693, HILLSLOPE 1.610767227, MAX_EFFECT 62.64150943, TOP 64.37148882",5.22
CN(C)c1nc(Nc2ccc(F)c(F)c2)nc2c1cnn2C,PXC50,"BOTTOM 0.0, HILLSLOPE 0.943271721, MAX_EFFECT 54.1567696, TOP 49.71942024",6.12
same,PXC50,"BOTTOM 0.0, HILLSLOPE 1.040792015, MAX_EFFECT 59.65665236, TOP 50.11386445",6.1
same,PXC50,"BOTTOM 0.0, HILLSLOPE 1.064354186, MAX_EFFECT 50.0967118, TOP 49.52260288",6.2
OCCNc1nc(Nc2ccc(F)c(F)c2)nc2[nH]ncc12,PXC50,"BOTTOM 3.46805435, HILLSLOPE 2.296919563, MAX_EFFECT 68.49315068, TOP 65.56498053",5.11
same,PXC50,"BOTTOM 8.366568489, HILLSLOPE 1.390922894, MAX_EFFECT 66.79316888, TOP 71.6605159",5.22
same,PXC50,"BOTTOM -5.242433447, HILLSLOPE 1.269255479, MAX_EFFECT 62.45283019, TOP 64.77487353",5.31
c1ccc(CN2CCC(CCNc3ncnc4c3CCNCC4)C2)cc1 (stereo unspecified),PXC50,"BOTTOM 0.940952942, HILLSLOPE 0.875315482, MAX_EFFECT 60.13864818, TOP 100.0",4.15
same,PXC50,"BOTTOM 1.061688445, HILLSLOPE 1.57945515, MAX_EFFECT 59.73154362, TOP 100.0",4.12
same,PXC50,"BOTTOM -6.676814726, HILLSLOPE 1.817914846, MAX_EFFECT 63.88888889, TOP 100.0",4.17
CNC(=O)CNc1nc(Nc2ccc(F)c(F)c2)nc2c1cnn2C,PXC50,"BOTTOM -2.014141631, HILLSLOPE 0.719425381, MAX_EFFECT 67.11798839, TOP 100.0",4.45
same,PXC50,"BOTTOM -2.647341189, HILLSLOPE 0.864486673, MAX_EFFECT 64.80686695, TOP 100.0",4.36
same,PXC50,"BOTTOM -5.796593818, HILLSLOPE 0.871793388, MAX_EFFECT 66.50831354, TOP 100.0",4.35
NS(=O)(=O)c1cccnc1Nc1cc(C(=O)N2CCC2)cc(C(F)(F)F)c1,PXC50,MAX_EFFECT 2.375296912,< 4
same,PXC50,MAX_EFFECT 5.755395683,< 4
same,PXC50,MAX_EFFECT -0.429184549,< 4
Cc1cc(Nc2nc(NCCO)c3cnn(C)c3n2)cc(C(F)(F)F)c1,PXC50,MAX_EFFECT 17.18061674,< 4
same,PXC50,MAX_EFFECT 18.76208897,< 4
same,PXC50,MAX_EFFECT 22.9338843,< 4
Cn1ncc2c(N3CCC[C@H]3CO)nc(Nc3ccc(F)c(F)c3)nc21,PXC50,"BOTTOM 3.354874327, HILLSLOPE 0.975942115, MAX_EFFECT 81.27853881, TOP 88.63537555",5.05
same,PXC50,"BOTTOM 5.651213015, HILLSLOPE 1.001049773, MAX_EFFECT 83.58490566, TOP 90.01230887",5.05
same,PXC50,"BOTTOM 9.222423555, HILLSLOPE 1.183933311, MAX_EFFECT 81.21442125, TOP 84.5225205",5.23
CCc1cc(N[C@@H]2CC[C@@H](N)C2)n2nc(C)c(C)c2n1,PXC50,"BOTTOM 1.026617696, HILLSLOPE 1.297008069, MAX_EFFECT 52.85961872, TOP 100.0",4.01
same,PXC50,"BOTTOM 3.147594101, HILLSLOPE 1.2343555, MAX_EFFECT 68.05555556, TOP 100.0",4.22
same,PXC50,"BOTTOM 4.251586265, HILLSLOPE 1.063316163, MAX_EFFECT 53.69127517, TOP 100.0",4.06
COC1CCCCC1Nc1nc(Nc2ccc(F)c(F)c2)nc2c1cnn2C (stereo unspecified),PXC50,"BOTTOM 6.09090205, HILLSLOPE 1.180798676, MAX_EFFECT 57.89473684, TOP 61.13511107",4.92
same,PXC50,MAX_EFFECT 49.43396226,< 4
same,PXC50,MAX_EFFECT 49.87277354,< 4
COCCNc1cc(-c2ccccc2CCN)c2cc[nH]c2n1,PXC50,"BOTTOM -0.0153, HILLSLOPE 1.167622452, MAX_EFFECT 63.88888889, TOP 100.0",4.2
same,PXC50,MAX_EFFECT 46.30872483,< 4
same,PXC50,MAX_EFFECT 46.96707106,< 4
OCCCNc1ccnc(Nc2cccc(C(F)(F)F)c2)n1,PXC50,"BOTTOM -1.471323434, HILLSLOPE 0.842843203, MAX_EFFECT 51.77570093, TOP 92.13190163",4.16
same,PXC50,"BOTTOM -3.274011796, HILLSLOPE 1.62633592, MAX_EFFECT 57.93991416, TOP 100.0",4.09
same,PXC50,MAX_EFFECT 49.40617577,< 4
Cn1ncc2c(NCCO)nc(Nc3cccc(C(F)(F)F)c3)nc21,PXC50,MAX_EFFECT 33.39622642,< 4
same,PXC50,MAX_EFFECT 39.26940639,< 4
same,PXC50,MAX_EFFECT 40.60721063,< 4
COCCNc1nc(Nc2ccc(F)c(F)c2)nc2c1cnn2C,PXC50,"BOTTOM 0.0, HILLSLOPE 0.788642153, MAX_EFFECT 89.69957082, TOP 101.1762058",5.15
same,PXC50,"BOTTOM 0.0, HILLSLOPE 0.880096509, MAX_EFFECT 92.63657957, TOP 99.00872691",5.23
same,PXC50,"BOTTOM -0.84748474, HILLSLOPE 0.841528212, MAX_EFFECT 93.81044487, TOP 101.2621412",5.29
Cc1cc(Nc2ccc(F)c(F)c2)nc(NCCO)n1,PXC50,"BOTTOM -0.152929864, HILLSLOPE 0.883857243, MAX_EFFECT 83.3655706, TOP 93.53791092",5.04
same,PXC50,"BOTTOM -2.585097693, HILLSLOPE 0.96868989, MAX_EFFECT 84.50413223, TOP 95.81491094",4.9
same,PXC50,"BOTTOM -4.028659836, HILLSLOPE 0.891804294, MAX_EFFECT 83.70044053, TOP 100.2402145",4.82
